The structures appear in SMILES notation. The panel holds about 79,000 compounds, 15% with a hit somewhere; the sample as a whole holds those more often. Values without a mark were called inactive. Activity calls are given as the source filed them. No stated cut-off is given here; in the data, active means growth inhibition above about 70%; inactive means the rest.

The nature of assay [1]: NCI Yeast Anticancer Drug Screen. Data for the rad50 strain (AID 155).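 Further: 0% = growth of vehicle-only cultures of the same strain.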 Particulars: S. cerevisiae rad50 strain growth inhibition; at 50.0 µM; stronger effect = higher value. The gist of the method: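 DNA repair mutant yeast, compound exposure, growth read-out; inhibition is taken relative to vehicle.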
The nature of assay [2]: NCI Yeast Anticancer Drug Screen. Data for the mec2-1 strain (AID 157). Particulars: S. cerevisiae mec2-1 strain, at 50.0 µM, stronger effect = higher value. The gist of the method:
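mec2-1 yeast strain, carrying an alteration in DNA damage repair or cell cycle control, was exposed to compounds; growth inhibition was measured relative to vehicle-treated controls.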

A short description of assay [3]: NCI Yeast Anticancer Drug Screen. Data for the sgs1 mgt1 strain (AID 161).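 Further: 0% = growth of cultures given vehicle only.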 Particulars: S. cerevisiae sgs1 mgt1 strain, at 50.0 µM, stronger effect = higher value. The gist of the method: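 Growth of a repair-deficient yeast mutant was monitored after compound treatment and expressed as inhibition relative to vehicle-treated cultures.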
Assay [4] in a line: NCI Yeast Anticancer Drug Screen. Data for the cln2 rad14 strain (AID 165).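 Further: 0% = growth equal to vehicle treated cultures.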 Particulars: S. cerevisiae cln2 rad14 strain, at 50.0 µM, stronger effect = higher value. Summed up:
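Yeast carrying cln2 and rad14 alterations (cell cycle control and DNA damage repair) were exposed to compounds. Growth inhibition was measured against vehicle-treated controls.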

The nature of assay [5]: NCI Yeast Anticancer Drug Screen. Data for the bub3 strain (AID 167). Particulars: S. cerevisiae bub3 mutant strain, at 50.0 µM, stronger effect = higher value. The gist of the method: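 In this screen, a yeast mutant lacking normal mitotic checkpoint function is challenged with compound. Relative growth versus vehicle gives the inhibition value.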
A short description of assay [6]: NCI Yeast Anticancer Drug Screen. Data for the mlh1 rad18 strain (AID 175). Particulars: S. cerevisiae mlh1 rad18 strain growth inhibition; at 50.0 µM; stronger effect = higher value. The gist of the method: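 Growth inhibition of the yeast strain was measured after compound exposure and expressed relative to vehicle-treated controls. The strain carries defined defects in DNA damage repair.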

On to `CCN(CC)CCC(=O)O[C@H]1CC[C@H](CC(C)[C@H]2CC(=O)C(C)C=C(C)[C@H](OC(=O)CCN(CC)CC)C(OC)C(=O)[C@@H](C)CC(C)/C=C/C=C/C=C(C)C(OC)CC3CC[C@H](C)[C@](O)(O3)C(=O)C(=O)N3CCCCC3C(=O)O2)CC1OC` (stereo partly specified), for which the growth inhibition in assay [1] is 89.6% (active); in assay [2] it was 91.8% (active); in assay [3], 92.8% (active); in assay [4], 89.3% (active); in assay [5], 91.5% (active); in assay [6] it was 86.5% (active).

Turning to `CCN(CC)Cc1cc(C)c(O)c(N=Nc2cc(OC)c(N=Nc3ccc([N+](=O)[O-])cc3)cc2OC)c1C`, the growth inhibition was 16% in assay [1]; 12.4% in assay [2]; 34.1% in assay [3]; 34.1% in assay [4]; 4.7% in assay [5]; 50.1% in assay [6].

For `N#CC(=C1CCN(Cc2ccccc2)CC1)c1ccccc1`, the growth inhibition is 37.2% in assay [1]; 12.7% in assay [2]; 44.8% in assay [3]; 47.6% in assay [4]; 63.5% in assay [5]; 35.2% in assay [6].

On to `CC(C)(C)NC(NC(C)(C)C)=C(/C=C(/Cl)[N+](=O)[O-])[N+](=O)[O-]`, for which the growth inhibition was -5.5% in assay [1]; -21.1% in assay [2]; 0.45% in assay [3]; -10.9% in assay [4]; 15.9% in assay [5]; 15.1% in assay [6].

`CC(Nc1ccc([N+](=O)[O-])cc1)S(=O)(=O)O` (stereo unspecified): the growth inhibition in assay [1] is 7.4%; in assay [2] it was -0.2%; in assay [3], 13.4%; in assay [4] it was 16.6%; in assay [5], 12.4%; in assay [6] it was 18.4%.

For the compound `CNC(=O)OCc1c(COC(=O)NC)c(C)n(-c2ccccc2)c1C`, the growth inhibition in assay [1] is 7.75%; in assay [2], -14.1%; in assay [3], -24.2%; in assay [4] it was -0.35%; in assay [5] it was -3.95%; in assay [6], -24%.

As for `CNc1c(F)cc(C#N)cc1F`, the growth inhibition was 12.1% in assay [1]; 11.1% in assay [2]; 1.75% in assay [3]; 3.8% in assay [4]; 0.75% in assay [5]; 10.8% in assay [6].

Turning to `COc1ccc(-c2nc(N)nc(-c3cc(C)ccc3O)c2Cl)cc1`, the growth inhibition is 12.7% in assay [1]; -0.45% in assay [2]; 5.3% in assay [3]; 17.4% in assay [4]; 6.5% in assay [5]; 12.6% in assay [6].

As to `COC(=O)c1sc2c(=O)c(C(=O)OC)c(C(=O)OC)sc2c(=O)c1C(=O)OC`, the growth inhibition was 23.1% in assay [1]; 27.4% in assay [2]; 54.3% in assay [3]; -1.1% in assay [4]; 50.9% in assay [5]; 38.6% in assay [6].

Regarding `COC(C)CCOC(=O)COc1ccccc1` (stereo unspecified), the growth inhibition in assay [1] is 17.8%; in assay [2], -10%; in assay [3], 8.35%; in assay [4], -11.3%; in assay [5] it was 13.8%; in assay [6], 8.3%.

For `COC(=O)C1=C(C)C(=O)[C@]23C(CCCC[C@H]12)C(=O)[C@H](C(=O)OC)C3C` (stereo partly specified), the growth inhibition in assay [1] is -19.7%; in assay [2], -31.2%; in assay [3], -11%; in assay [4], -20.9%; in assay [5] it was -13.9%; in assay [6], 16.1%.

Consider `CC1=C(\C=C/C(C)=C/C=C/C(C)=C/C=N/NC(=O)c2cccnc2)C(C)(C)CCC1`, for which the growth inhibition in assay [1] was 2.4%; in assay [2] it was -7.4%; in assay [3] it was 33.5%; in assay [4], 41.6%; in assay [5] it was 30%; in assay [6], 27.6%.

On to `C1CCOC2(CCC3(CC2)OCCCCO3)OC1`, for which the growth inhibition in assay [1] is -16.5%; in assay [2], 2.55%; in assay [3], -18.2%; in assay [4], -44.2%; in assay [5] it was -10.2%; in assay [6], -39.4%.

On to `CC1CC[N+]2(C)CCCC12` (stereo unspecified), for which the growth inhibition in assay [1] was 1.1%; in assay [2], -4.4%; in assay [3], -5.3%; in assay [4], -39.3%; in assay [5] it was -23.9%; in assay [6], -12.4%.

As for `c1c2c(cc3c1OCN(C1CC1)C3)OCN(C1CC1)C2`, the growth inhibition in assay [1] is 0.7%; in assay [2] it was 5.6%; in assay [3] it was 10%; in assay [4], -19.2%; in assay [5], -13.8%; in assay [6], -3.35%.

For the compound `COc1cc(OC)c(OC)cc1/C=C/c1cc[n+](C)c2ccccc12`, the growth inhibition was 9.1% in assay [1]; -6.35% in assay [2]; 11.6% in assay [3]; -0.8% in assay [4]; 4.95% in assay [5]; 8.05% in assay [6].

Turning to `O=[N+]([O-])c1cc(NC(=S)SCc2ccc3c(c2)OCO3)ccc1Cl`, the growth inhibition in assay [1] was 82.7% (active); in assay [2], 72.2% (active); in assay [3], 76.7% (active); in assay [4], 42.8%; in assay [5], 56.4%; in assay [6], 78% (active).

As to `CCN(CC)CCOC1(Cc2ccccn2)CCCCC1`, the growth inhibition in assay [1] was 1.2%; in assay [2], 15.2%; in assay [3] it was 6.7%; in assay [4] it was 21.3%; in assay [5] it was -0.4%; in assay [6], -9.75%.

Turning to `CC(C)C1OC2(CCCC2)OCC1(C)C` (stereo unspecified), the growth inhibition is -10.2% in assay [1]; -19.4% in assay [2]; -10.4% in assay [3]; -21.8% in assay [4]; -4.7% in assay [5]; -1.1% in assay [6].

As to `O=C(Nc1ccccc1Br)c1ccc(F)cc1`, the growth inhibition in assay [1] is -0.9%; in assay [2], 3.1%; in assay [3], -11.3%; in assay [4], -18.4%; in assay [5] it was 14.8%; in assay [6] it was 14.6%.

With `CCOC(=O)c1nc2cc(C(F)(F)F)ccc2nc1Nc1ccc(OC)c(OC)c1`, the growth inhibition was -18.1% in assay [1]; -6.15% in assay [2]; -16.9% in assay [3]; -12.4% in assay [4]; -12.8% in assay [5]; -14% in assay [6].

These data come from PubChem BioAssay (NCI).
